Consider 44 sequences from article PMC7819943, “Rice protein-binding microarrays: a tool to detect cis-acting elements near promoter regions in rice”.

The full ranking holds about 35,000 sequences; the median of “fluorescence intensity (a.u.)” is about 10,000, and the highest 2% start at about 52,000. The sample as a whole holds a higher share of the highest values than the screen did.

This assay deals with T1, OsWOX13 (Oryza sativa, UniProt Q5QMM3 1-267).
T1 sequence: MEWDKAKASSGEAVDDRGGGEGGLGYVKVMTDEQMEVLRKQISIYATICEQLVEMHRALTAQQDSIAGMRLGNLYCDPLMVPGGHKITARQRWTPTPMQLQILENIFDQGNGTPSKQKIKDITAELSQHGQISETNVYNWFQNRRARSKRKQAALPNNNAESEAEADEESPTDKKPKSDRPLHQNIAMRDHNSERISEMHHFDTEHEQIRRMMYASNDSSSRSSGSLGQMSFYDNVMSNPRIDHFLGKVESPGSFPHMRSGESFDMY
Kind of assay: protein-binding microarray (RPBM); PBS, 2% BSA, 51.3 ng/ul salmon testes DNA, 50 uM zinc acetate, 200 nM TF, 25 C, 1 h; high values mean tight binding. As to conditions: protein: recombinant; tags: N-terminal polyhistidine and DsRed monomer fusion (pET32a); label: CyDye5-dUTP incorporated in the synthesized complementary strand; 3' TTTTT single-stranded linker to array surface; dsDNA, one strand shown. Summed up:
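Polyhistidine-tagged DsRed fusions of transcription factors, joined at the N-terminus, were expressed in E. coli BL21-CodonPlus and isolated on Ni–NTA. They were incubated at 200 nM for 1 h at 25 °C on a custom Agilent array, double-stranded and BSA-blocked, in PBS with 2% BSA, salmon testes DNA and 50 µM zinc acetate. The binding signal is per-feature fluorescence intensity (arbitrary units) read on an Axon 4000B scanner after washing.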
On to “CCCTTAATTAATTAAAACCGGTCACAGTATGTCCTTTAATCGGAGTCACCTAGTGCAG”, for which the binding signal was 41300 fluorescence intensity (a.u.). In the case of “TTGGTGATTGAATCTGAACATGCTGGCCTTTGGGATGACTCGGAGTCACCTAGTGCAG”, the binding signal was 28400 fluorescence intensity (a.u.).

As for “TGGAATGATGTGATGGAAAAGTTGAAAGTTTGTGTGTGTACGGAGTCACCTAGTGCAG”, the binding signal is 5390 fluorescence intensity (a.u.). The same measure for “ATGGAATCAGTAATTAACTAGAAATAAATTAATACTCCTACGGAGTCACCTAGTGCAG”: 9880 fluorescence intensity (a.u.); for “CTACAATTTATCATAAACTTGATAAAATATAAACAAATTCCGGAGTCACCTAGTGCAG”: 4240 fluorescence intensity (a.u.). The same measure for “ATTATACTATGATTGTACTGTAATTACATCTGTCAAATTTCGGAGTCACCTAGTGCAG”: 24500 fluorescence intensity (a.u.). In the case of “GTTTTAAATTAATATATCTCGCGGAATATTAGAGCAAACGCGGAGTCACCTAGTGCAG” it was 12600 fluorescence intensity (a.u.); in that of “ATTAGTTGGATTGATTCAAACAAAGAGGTGATAATAATTGCGGAGTCACCTAGTGCAG”, 11900 fluorescence intensity (a.u.).

On to “ATCACATAAAATTCCAGGGTTAATTGGATCCATGCTACTGCGGAGTCACCTAGTGCAG”, for which the binding signal is 8150 fluorescence intensity (a.u.). In the case of “CCAAACAGATTGAACTCGACGATTGGACGAATACGGCGATCGGAGTCACCTAGTGCAG” it was 58900 fluorescence intensity (a.u.). The same measure for “GAGTAAATTGCACACGGATGCAATCAATTGACCTGTGCTGCGGAGTCACCTAGTGCAG”: 20000 fluorescence intensity (a.u.); for “GATAAGTGATTGATTAACTACTAATTTAATTATCACTGTGCGGAGTCACCTAGTGCAG”: 63300 fluorescence intensity (a.u.); for “GTTGATTTAATTATGGTTAACCTCTCACAGTAATCCGGGTCGGAGTCACCTAGTGCAG”: 64800 fluorescence intensity (a.u.). In the case of “TGCTAATGACTGATTAATTAGGCTTAATAAATTTGTCTCGCGGAGTCACCTAGTGCAG” it was 64800 fluorescence intensity (a.u.). In the case of “GATATGATGGGTACAAACTGTTATAAACTAACATGTCTATCGGAGTCACCTAGTGCAG”, the binding signal was 5970 fluorescence intensity (a.u.). For “CCGCTGTAGCTGATTGCCAGTGTCAGATCAAGCTGTGAATCGGAGTCACCTAGTGCAG”, the binding signal was 9800 fluorescence intensity (a.u.). The same measure for “TAAATTTTGACTGATAAGTATAAGTATAAGCGAAAAGATTCGGAGTCACCTAGTGCAG”: 12400 fluorescence intensity (a.u.); for “TTACAAGACTTTCAATTATTATCCACATTTATATAGATGTCGGAGTCACCTAGTGCAG”: 7150 fluorescence intensity (a.u.); for “AAATGATTTGATCTAAATTGATAAGTTACTGAGGAGTGCGCGGAGTCACCTAGTGCAG”: 64800 fluorescence intensity (a.u.).

For the sequence “TGATGATTTAACTGTGTTGCATGAATTCATTCCTATTTGACGGAGTCACCTAGTGCAG”, the binding signal is 29500 fluorescence intensity (a.u.).

Turning to “TGTAACAAACAGGCTGTAACGGCACCGTAATAAACCCAACCGGAGTCACCTAGTGCAG”, the binding signal is 6570 fluorescence intensity (a.u.). The same measure for “TGTTTGCGATTGATTTGTACTACACAGTGGGTGCTTCTCCCGGAGTCACCTAGTGCAG”: 35300 fluorescence intensity (a.u.); for “TTATGTAATTATAATTTATTTTATTGTGACTTGATTTATCCGGAGTCACCTAGTGCAG”: 34000 fluorescence intensity (a.u.); for “TATAAATAACTTTGAAGATTGAATCGACATATCATACGATCGGAGTCACCTAGTGCAG”: 21200 fluorescence intensity (a.u.). Take “GTGGATATCAATCTGTATATACTAGATCCCCACCCACCATCGGAGTCACCTAGTGCAG”: the binding signal is 6630 fluorescence intensity (a.u.). Consider “CGGCGTTAATTGTCCTTCGATCCATTATTACAGAAACACTCGGAGTCACCTAGTGCAG”, for which the binding signal is 15400 fluorescence intensity (a.u.). In the case of “ATGGACTAATTATGCTCAAAAGATTCGTCTCACGATTTACCGGAGTCACCTAGTGCAG” it was 16800 fluorescence intensity (a.u.); in that of “ATTGATTAGTAGTAATTAATTAGTTATAAACTACACGCGCCGGAGTCACCTAGTGCAG”, 58700 fluorescence intensity (a.u.). The same measure for “CATAATTGAGTCTGATTGGCACAAACCTAGAGAACATGCCCGGAGTCACCTAGTGCAG”: 65500 fluorescence intensity (a.u.); for “AATAATTTGGTTAGTTATTGTTAAGGAGAAATTTGATTCCCGGAGTCACCTAGTGCAG”: 12500 fluorescence intensity (a.u.). In the case of “ACGCCATGATTTGACAATGTGATGCTACAGTAAACATTTGCGGAGTCACCTAGTGCAG” it was 23300 fluorescence intensity (a.u.); in that of “AATTAATTTGTCATTAGTAAATGTTTACTGTAGCACCACACGGAGTCACCTAGTGCAG”, 42000 fluorescence intensity (a.u.); in that of “GACTTGTAATTTGTAGCAGTGGTAAGAAATAAATCTGACCCGGAGTCACCTAGTGCAG”, 3900 fluorescence intensity (a.u.). Consider “TATAATTGATGTACATCGATGATTAATTCTCTAACAGATCCGGAGTCACCTAGTGCAG”, for which the binding signal was 62300 fluorescence intensity (a.u.). In the case of “GTGTGATTTGCTAATTGGGTTTGTTATGAAGCTGGTTATCCGGAGTCACCTAGTGCAG” it was 54000 fluorescence intensity (a.u.); in that of “CTTACCTGCTTTAATTTATGCATAATGTTGCTTCATAAACCGGAGTCACCTAGTGCAG”, 6090 fluorescence intensity (a.u.).

Consider “TGTTTATAACTGTAATGACATATAAGCACCACATAGGGGCCGGAGTCACCTAGTGCAG”, for which the binding signal was 5560 fluorescence intensity (a.u.).

For the sequence “GTCACATCATTCTAATTTCAATTAAACTTCAAATTTTGGCCGGAGTCACCTAGTGCAG”, the binding signal was 12900 fluorescence intensity (a.u.). The same measure for “TGAAAATGATGTCAATCAAACATGAGTGGGGCCTGCTTTGCGGAGTCACCTAGTGCAG”: 38500 fluorescence intensity (a.u.); for “AAACAAATGATTTTATTCATTTACTCATTCATCATATCACCGGAGTCACCTAGTGCAG”: 10300 fluorescence intensity (a.u.); for “AAGCAAATCTCTAGATAGATAGATAGATGGATGGATGGATCGGAGTCACCTAGTGCAG”: 10800 fluorescence intensity (a.u.). In the case of “TAAGGTGCAGATTGATTTGCCATCCCAGAGCAGCAGCTTGCGGAGTCACCTAGTGCAG” it was 29500 fluorescence intensity (a.u.).

“CGGGCTTCTTGATTTGCGGATTGTTGTTGTGGATCGCCAGCGGAGTCACCTAGTGCAG”: the binding signal is 5040 fluorescence intensity (a.u.). For the sequence “CAAAATTATCTAATTGATGACTATTTCTAAATACACATCACGGAGTCACCTAGTGCAG”, the binding signal was 41800 fluorescence intensity (a.u.).
